# Cruzain Triton = blocks cruzain activity in presence of Triton detergent; Potency, µM, for the others: max response, negative = inhibition, most hits filed as inhibitors; 200,000 compounds, 0.43% hits; P25779; purified cruzain, Z-FR-AMC fluorescence, 0.01% Triton;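 further: plate controls were neutral wells for no effect and buffer without enzyme for full effect; nearly all actives have a fitted effect of over 40% in size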
# Target sequence (P25779 123-467 limits assumed): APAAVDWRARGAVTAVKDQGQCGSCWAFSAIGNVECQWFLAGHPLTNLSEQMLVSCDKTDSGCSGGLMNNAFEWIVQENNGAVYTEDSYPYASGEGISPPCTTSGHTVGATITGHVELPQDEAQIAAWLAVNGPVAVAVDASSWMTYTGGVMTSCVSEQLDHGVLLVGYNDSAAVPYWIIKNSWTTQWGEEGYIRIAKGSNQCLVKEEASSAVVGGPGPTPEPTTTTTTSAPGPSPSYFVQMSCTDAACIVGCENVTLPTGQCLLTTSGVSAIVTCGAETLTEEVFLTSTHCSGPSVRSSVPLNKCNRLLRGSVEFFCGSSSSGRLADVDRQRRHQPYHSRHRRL
#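 Cruzain (1.5 nM) preincubated 15 min at RT with compound in 100 mM sodium acetate pH 5.5, 5 mM DTT, 0.01% Triton X-100. Reaction started with 2 uM Z-FR-AMC; AMC fluorescence (ex 360/em 450 nm) change over 60 s gave rate.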
# Cruzain inh noDet = cruzain (T. cruzi) inhibition without detergent. P25779. purified cruzain, Z-FR-AMC fluorescence, no detergent. Potency, µM, for inactives: max response, negative = inhibition, hits mostly inhibitors. 200,000 compounds, 2.3% hits;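 further: plate controls were enzyme without inhibitor for no effect and buffer without enzyme for full effect; nearly all actives have a fitted effect of over 40% in size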
#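 Purified cruzain at 1.5 nM, pre-incubated 15 min with compound at room temperature in 100 mM sodium acetate pH 5.5, 5 mM DTT, 0.00005% Triton X-100. Reaction started with 2 uM Z-FR-AMC; AMC fluorescence increase over 60 s gives rate.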
# An asterisk follows results filed as active; ? = inconclusive. In the library only some 2.4% were active in any assay of this set; here they are far more common. The call rests on the fitted dose curve; in most records, active means well fitted curve in the direction sought with a large enough effect; inconclusive means small, poorly fitted or top-dose-only effect, or another doubt; inactive means no such curve, though single readings can be large; an effect the other way counts as inactive or inconclusive. Potency means the concentration at half of the fitted maximal effect.
SMILES,Cruzain Triton,Cruzain inh noDet
CCCCC/C=C\C/C=C\C/C=C\C/C=C\CCCC(=O)C(F)(F)F,4%,12%
COc1cc2c(cc1NC(=O)C(C)N1CCN(S(=O)(=O)c3ccc(C)c(C)c3)CC1)oc1ccccc12 (configuration not stated),2%,7.9µM*
CC(Oc1ccc2c(-c3ccccc3)cc(=O)oc2c1)C(=O)O (configuration not stated),-1%,-4%
Cc1ccc(C)n1NC(=O)c1ccc(Cl)cc1,1%,-4%
CCOC(=O)CSc1nc2sc3c(c2c(=O)n1Cc1ccccc1)CC(C)CC3 (configuration not stated),-4%,3%
NC(N)=NCCN=C(N)N,1%,8%
Cc1ccc(-c2nc3ccccc3o2)cc1NC(=S)NC(=O)c1cccs1,-3%,?
COc1cc(NCCCCCCCN)c2ncccc2c1,-8%,16µM*
COc1cccc(NC(=O)C(Sc2nnc(Nc3ccccc3C)s2)c2ccccc2)c1 (configuration not stated),-2%,?
CC(=O)Cc1nsc(NC(=O)c2ccc(-c3cccc(C(F)(F)F)c3)o2)n1,4%,3%
CCC(=O)N1CCc2cc(S(=O)(=O)NC(Cc3ccccc3)C(=O)NCc3cccc(OC)c3)ccc21 (configuration not stated),-1%,-1%
COc1cc(NC(=O)COc2ccc(Cl)cc2)ccc1-c1cc2ccccc2oc1=O,0%,5µM*
COc1ccc2cc3cc(C(=O)N4CCN(Cc5ccc6c(c5)OCO6)CC4)oc3nc2c1,32µM*,0%
CCOCCCn1c(=N)c(C(=O)NCc2ccccc2)cc2c(=O)n3ccccc3nc21,-9%,-2%
OCc1ccccc1N=c1ssnc1Cl,-3%,25µM*
CCOC(=O)c1ccccc1NC(=O)c1sc2ccccc2c1Cl,-1%,5%
COc1cc(Nc2ncc3c(n2)CCN(Cc2cc(F)cc(F)c2)C3)cc(OC)c1,-4%,-24%
OC[C@@H]1[C@@H](c2ccccc2)C(c2cccc(Cl)c2)=NN1c1ccccc1,2%,25µM*
COc1ccc(-c2nc3nc(C)cc(Nc4cccc(C(F)(F)F)c4)n3n2)cc1,-1%,25µM*
Nc1nc2c(ncn2[C@@H]2O[C@H](CO)[C@@H](O)[C@@H]2O)c(=[SH+])[nH]1.O=[N+]([O-])c1ccc(O)[c]([Hg])c1,0%,-2%
CCN(CC)CCCNC(=O)CSc1nc2nc(C)c(Cc3ccccc3C)c(C)n2n1,-3%,1%
Cc1cccc(C)c1OCC(=O)Nc1cccc(-c2nnc(-c3ccccc3)o2)c1,4%,?
CC(=O)c1cccc(NC(=O)C2CCN(S(=O)(=O)c3ccc4[nH]c(=O)ccc4c3)CC2)c1,-4%,-3%
Cc1ccc(CNc2nc(-c3ccco3)nn2S(=O)(=O)c2ccc3ccccc3c2)cc1,-3%,?
O=C(CCCCCn1c(=O)c2sccc2n(Cc2ccc(Cl)cc2)c1=O)NCc1ccc2c(c1)OCO2,-2%,10%
SMILES,Cruzain Triton,Cruzain inh noDet
Cc1cc(Nc2cccc(F)c2)nc(NCc2ccccc2)n1,-7%,6%
CC(C)C(c1nnnn1C1CCCCC1)N1CCc2ccccc21 (configuration not stated),-1%,13%
CCc1ccc2nc(N3C(=O)C(O)=C(C(=O)c4ccco4)C3c3cccs3)sc2c1 (configuration not stated),25µM*,?
CCCCOc1ccc(C2=NC(c3ccccc3)=Nc3ccc(OC)cc3N2)cc1,-1%,7%
O=C(NCc1ccccc1Cl)c1cccc(C(F)(F)F)c1,-5%,-2%
CCc1nnc(NC(=O)CSc2nc(-c3ccccc3)cc(-c3ccc(OC)cc3)c2C#N)s1,-3%,13µM*
COc1ccc(CNC(=O)Cn2nc(C)n3cccc3c2=O)cc1,-7%,25µM*
Cn1nc(-c2ccccc2F)c2cc(C(=O)N3CCN(c4ccccc4F)CC3)sc21,-6%,17%
COc1cc(NC(=O)N2CCc3c(sc4c3CCCC4)C2c2ccccc2)cc(OC)c1OC (configuration not stated),-3%,?
CCc1ccccc1N1CC(c2nc3ccccc3n2CCOc2ccc(Cl)c(C)c2)CC1=O (configuration not stated),-8%,-14%
CCCCCc1ccc(-c2ccc(/C=C/C(N)=O)cc2)nc1,-1%,13µM*
Cc1cccc(-n2c(C)nc3cc(C(=O)NC4CCCCCC4)ccc32)c1,-4%,-13%
COc1cc(/C=C/c2nc(C#N)c(N3CCCCCC3)o2)cc(OC)c1OC,44%,?
CCN(CC)S(=O)(=O)c1cc(-c2nnc(Nc3ccc(OC)c(C(N)=O)c3)c3ccccc23)ccc1C,-12%,?
Cc1ccc(CNc2ncccc2-c2nc3cc(Cl)ccc3o2)cc1,-12%,10µM*
O=C(CN(Cc1ccccc1)S(=O)(=O)c1ccc2c(c1)OCCO2)Nc1ccc2c(c1)OCCO2,-1%,20µM*
CC(=O)NC(=S)Nc1ccc(-c2nc3ccc(C)cc3s2)cc1,-1%,6.3µM*
CN1/C(=C\C(=O)COC(=O)CNC(=O)c2ccc3ccccc3c2)C(C)(C)c2ccccc21,-24%,25µM*
Cc1cccc(NC(=O)c2sc3nc(-c4cc5ccc(O)cc5oc4=O)[nH]c(=O)c3c2C)c1,0%,-11%
Cn1ncc(Br)c1C(=O)N/N=C/c1cccc(OC2CSC2)c1,-10%,3%
CC(=O)N=c1sc2ccccc2n1C,0%,-4%
Cn1c(=O)oc2cc(S(=O)(=O)NCCC(=O)Nc3ccc(F)c(Cl)c3)ccc21,-5%,-11%
Cc1ccc(CNc2oc(-c3ccco3)nc2S(=O)(=O)c2ccccc2)cc1,?,32µM*
COc1ccc(OC)c(NC(=O)C(=O)N/N=C/c2ccccc2[N+](=O)[O-])c1,1%,-20%
COc1ccc(NC(=O)C2=C(C)Nc3c(C(=O)Nc4ccc(C)cc4)cnn3C2c2cccc(Cl)c2)cc1 (configuration not stated),-4%,16µM*
SMILES,Cruzain Triton,Cruzain inh noDet
Cc1cc(C)c(OCC(=O)N/N=C/c2ccc3c(c2)OCO3)c(C)c1,0%,20µM*
COc1ccc(NC(=O)C2CCN(S(=O)(=O)c3c(C)noc3/C=C/c3cccs3)CC2)cc1Cl,-4%,10µM*
COc1ccc(C)cc1N(C(=O)c1ccccc1F)c1nc2ccccc2s1,-5%,1.6µM*
CCn1c(SCC(=O)Nc2sc3c(c2C#N)CCCC3)nnc1-c1ccncc1,-10%,?
O=C(O)C1CC[C@@](C(=O)O)(c2ccccc2)c2ccccc21 (some centres not stated),1%,-5%
COc1ccc(C(=O)Nc2ccc(C)cc2C(=O)c2ccccc2)cc1,-4%,-3%
O=C(NCc1ccc(F)cc1)C1CCN(C(=O)c2ccc(-n3ccc4ccccc43)s2)CC1,-7%,6%
CN1CCN(C(=O)c2ccc(C3SCC(=O)N3Cc3ccco3)cc2)CC1 (configuration not stated),3%,-5%
O=C(N/N=C/c1ccc(Br)o1)c1ccc2c(c1)OCCO2,-6%,-12%
